Results as given in PubChem BioAssay (Tox21).
Inconclusive results are not listed. Calls of active or inactive are those of the source. Calls come from the whole dose curve.

Assay: p53 small molecule agonists, cell-based qHTS assay: qHTS cell viability counter screen (AID 1963581); note: nearly all actives have a fitted effect of over 45% in size
Conditions: p53RE-bla HCT-116 viability, ATP luminescence, 16 h; series mostly up to 66 µM; activity change, negative = cytotoxicity: at the top concentration
Text: National Center for Advancing Translational Sciences [NCATS]
Division of Preclinical Innovation [DPI]
U.S. Environmental Protection Agency [EPA]
National Institutes of Environmental Health Sciences [NIEHS]
National Toxicology Program [NTP]
U.S. Food and Drug Administration [FDA]
p53, a tumor suppressor protein, is activated following cellular insult, including DNA damage and other cellular stresses. The activation of p53 regulates cell fate by inducing DNA repair, cell cycle arrest, apoptosis, or cellular senescence. The activation of p53, therefore, is a good indicator of DNA damage and other cellular stresses. The CellSensor p53RE-bla HCT-116 cell line (Invitrogen) contains a stably integrated beta-lactamase reporter gene under control of the p53 response elements. The activation of the reporter gene under culture conditions can be detected by fluorescence intensity. This cell line was used to screen the Tox21 compound library in a 1536-well plate format and to identify agonists that activate the p53 signaling pathway. The cytotoxicity of the Tox21 compound library against the p53 RE-bla HCT-116 cell line was tested in parallel by measuring the intra cellular ATP content in the same wells.
Tox21 Assay Protocol Summary:
The p53RE-bla cells were dispensed at 4,000 cells/5 ul/well in 1536-well black wall/clear bottom plates using a Multidrop dispenser. After the assay plates were incubated at a 37 C/5% CO2 incubator for 5 hours, 23 nL of compounds dissolved in DMSO, positive controls or DMSO only was transferred to the assay plate by a pin tool. The plates were incubated at 37 C for 16 hours. After 1 uL of LiveBLAzerTM B/G FRET substrate was added using a Flying Reagent Dispenser, the plates were incubated at room temperature for 2 hours, and fluorescence intensity was measured by an Envision plate reader. For cell viability readout that measures cytotoxicity, 4 ul/well of CellTiter-Glo reagent was added into the assay plates using a Flying Reagent Dispenser. After 30 min incubation at room temperature, the luminescence intensity in the plates was measured using a ViewLux plate reader.
% is set by controls: 0 for no effect and ±100 for the full control effect.

Row | SMILES | activity change, negative = cytotoxicity | Potency
1 | OC[C@H]1O[C@@H]2O[C@H]3[C@H](O)[C@@H](O)[C@@H](O[C@H]4[C@H](O)[C@@H](O)[C@@H](O[C@H]5[C@H](O)[C@@H](O)[C@@H](O[C@H]6[C@H](O)[C@@H](O)[C@@H](O[C@H]7[C@H](O)[C@@H](O)[C@@H](O[C@H]8[C@H](O)[C@@H](O)[C@@H](O[C@H]9[C@H](O)[C@@H](O)[C@@H](O[C@H]1[C@H](O)[C@H]2O)O[C@@H]9CO)O[C@@H]8CO)O[C@@H]7CO)O[C@@H]6CO)O[C@@H]5CO)O[C@@H]4CO)O[C@@H]3CO | 14.6% [at 30.3 µM] (inactive) | –
2 | CC(N)=O | 0.236% [at 172 µM] (inactive) | –
3 | Cc1nn(C)c(Oc2ccccc2)c1/C=N/OCc1ccc(C(=O)OC(C)(C)C)cc1 | -3.85% (inactive) | –
4 | CC1CN(c2ccccc2)NC1=O (stereo not given) | -6.71% (inactive) | –
5 | CC(C)(N)C#N | 0.665% (inactive) | –
6 | Oc1cc2c(cc1O)[C@H]1c3ccc(O)c(O)c3OC[C@@]1(O)C2 | -5.4% (inactive) | –
7 | OC(CN1CCC(Cc2ccc(F)cc2)CC1)c1ccc(Cl)cc1 (stereo not given) | 2.45% [at 30.3 µM] (inactive) | –
8 | COC(=O)C1=C(C)NC(COC(N)=O)=C(C(=O)OC(C)C)C1c1cccc(Cl)c1Cl (stereo not given) | 1.52% [at 30.3 µM] (inactive) | –
9 | O=[N+]([O-])c1ccc(Nc2ccc(Nc3ccccc3)c(S(=O)(=O)O)c2)c([N+](=O)[O-])c1 | -0.877% (inactive) | –
10 | CC(C)CCCCCCN | 14.4% (inactive) | –
11 | O=C(O)c1cccnc1Nc1cccc(C(F)(F)F)c1 | 3.78% [at 30.3 µM] (inactive) | –
12 | O=C(NO)c1ccccc1 | -21.1% (inactive) | –
13 | CCCC(=O)OC | -10% (inactive) | –
14 | c1ccc2sc(SN3CCOCC3)nc2c1 | -5.17% [at 30.3 µM] (inactive) | –
15 | CC/C=C\CCOC(C)OCC (stereo not given) | 6.41% [at 30.3 µM] (inactive) | –
16 | O=C(O)CNC(=O)CNC(=O)CNC(=O)CSC(=O)c1ccccc1 | -16.2% [at 30.3 µM] (inactive) | –
17 | Cc1ccccc1N=C(N)Nc1ccccc1C | -2.2% (inactive) | –
18 | C=CCCC(=O)O | 2.16% (inactive) | –
19 | c1cc(CCCc2ccncc2)ccn1 | -7.35% (inactive) | –
20 | Cc1[nH]cnc1C[C@H]1CCc2c(C)c3ccccc3n2C1=O | 7.61% (inactive) | –

Row | SMILES | activity change, negative = cytotoxicity | Potency
21 | COC(=O)C1=C(C)NC(C)=C(C(=O)OCCCN2CCC(c3ccccc3)(c3ccccc3)CC2)C1c1cccc([N+](=O)[O-])c1 (stereo not given) | -25.5% [at 30.3 µM] (inactive) | –
22 | N/C(=N\N=C\c1ccc(Cl)cc1)N/N=C/c1ccc(Cl)cc1 | -13.4% [at 30.3 µM] (inactive) | –
23 | CC1(C)C(=O)N(Cl)C(=O)N1Br | 0.0319% (inactive) | –
24 | CN(C)CCCN1c2ccccc2Sc2ccc(C(F)(F)F)cc21 | 29.2% [at 30.3 µM] (inactive) | –
25 | NCCc1cnc[nH]1 | 6.99% [at 30.3 µM] (inactive) | –
26 | CCC1OCC(COc2ccc(Oc3ccccc3)cc2)O1 (stereo not given) | -6.62% (inactive) | –
27 | CCN(CC)CCOc1ccc2c(c1)C(=O)c1cc(OCCN(CC)CC)ccc1-2 | -11% [at 30.3 µM] (inactive) | –
28 | COc1ccc(Cc2cnc(N)nc2N)cc1OC | 0.268% [at 30.3 µM] (inactive) | –
29 | CCN1CCC[C@H]1CNC(=O)c1c(OC)ccc(Br)c1OC | -10% [at 30.3 µM] (inactive) | –
30 | O=Cc1cc(O)ccc1Br | 14.5% (inactive) | –
31 | CC(=O)CCc1ccc(OC(C)=O)cc1 | -4.95% (inactive) | –
32 | NC(=O)c1c(Cl)cccc1Cl | -2.64% (inactive) | –
33 | CCCC(C)CC (stereo not given) | -1.67% (inactive) | –
34 | COc1cc(OC)c2ccc(=O)oc2c1 | -9.56% (inactive) | –
35 | C1CN(SSN2CCOCC2)CCO1 | – | inactive
36 | CCCCCC1Nc2cc(C(F)(F)F)c(S(N)(=O)=O)cc2S(=O)(=O)N1 (stereo not given) | 24.9% [at 30.3 µM] (inactive) | –
37 | CC1=C(C(=O)O)N2C(=O)[C@@H](NC(=O)[C@H](N)c3ccccc3)[C@H]2SC1 | 4.21% [at 30.3 µM] (inactive) | –
38 | NC(N)=NS(=O)(=O)c1ccc(N)cc1 | 7.57% [at 30.3 µM] (inactive) | –
39 | CCOC(=O)c1ccccc1OC | 22.3% (inactive) | –
40 | O=C(OCCc1ccccc1)c1ccccc1 | 1.15% (inactive) | –
